Potency and affinity values are given separately. The source made the active and inactive calls.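 Rule for the calls: active = signal-lowering compounds whose fitted half-maximal concentration is at or below twice the top tested dose in every run; inconclusive = runs disagree, flat 30 to 70% inhibition, or poor curve fit; inactive = the rest.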
target: Protein S100-A4 (Homo sapiens) (UniProt P26447); experiment: human S100A4 peptide interaction inhibition curves – biochemical, fluorescence polarization, cherry-picked hits, dose response (AID 687001); conditions: FP, S100A4/TAMRA-myosin IIA peptide binding; series mostly up to 11 µM; activity change, negative = inhibition: at the top concentration;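 note: 0% = DMSO neutral control wells and -100% = TFP positive control wells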
Sequence (P26447 whole entry, looked up): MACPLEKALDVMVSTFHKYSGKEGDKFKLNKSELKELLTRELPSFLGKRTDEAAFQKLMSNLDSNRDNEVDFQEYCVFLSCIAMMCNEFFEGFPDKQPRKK

Activity change, negative = inhibition, inactive:
N#Cc1cccc(-c2ccc3c(c2)[C@@H]2[C@@H](CCN2C(=O)c2ccncc2)[C@@H](CO)N3)c1 16.9%
Cc1cc2c(cc1S(=O)(=O)N1CCN(c3cccc(C)c3C)CC1)OCCN2C -3.16%
CCn1nc(C(=O)Nc2cc(Cl)ccc2-n2cncn2)c2ccccc2c1=O 4.26%
CC(C)Cc1cc(C(=O)NCCCN2CCOCC2)no1 -0.225%
Cc1ccc(CNC(=O)Cn2cnc(C(=O)Nc3ccc(C)c(C)c3)n2)o1 -3.72%
COc1ccc(-c2cc(C(=O)NCc3ccco3)c3ccccc3n2)c(OC)c1 4.31%
CC(C)NC(=O)N(C)C[C@@H]1Oc2cc(-c3ccncc3)ccc2S(=O)(=O)N([C@H](C)CO)C[C@H]1C -0.107%
Cc1ccc(N(C)S(=O)(=O)c2ccc3[nH]cc(C(=O)NCCCN4CCOCC4)c(=O)c3c2)cc1C 3.19%
CCC(=O)N1CCC(C)(C(=O)NCc2ccc(F)cc2)C1 (stereo not given) -3.36%
Cc1nc2ccccc2nc1CC(O)(c1ccccc1)c1ccccc1 -2.59%
C[C@H](CO)N1C[C@H](C)[C@H](CN(C)Cc2ccccc2)Oc2c(NC(=O)CCCCCC(=O)Nc3ccccc3N)cccc2C1=O 10.4%
CN(C)C(=O)c1ccc(-c2ccc([C@@H]3[C@@H](CO)N4CCCCN(CC5CC5)C[C@@H]34)cc2)cc1 6.58%
Cc1nonc1NC(=O)CSc1nnc(N)s1 -1.66%
C[C@@H]1CCCCO[C@@H](CN(C)C(=O)C2CCCCC2)[C@@H](C)CN([C@H](C)CO)C(=O)c2cc(NC(=O)Nc3cccc4ccccc34)ccc2O1 8.36% [at 10 µM]
Cc1ccc(C(=O)Nc2ccc(N3CCOCC3)cc2)cc1 -0.762%
